Experiment [1] in a line: NCI Yeast Anticancer Drug Screen. Data for the rad50 strain (AID 155).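 Also: 0% = growth of vehicle-only cultures of the same strain.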 The conditions noted are these: S. cerevisiae rad50 strain growth inhibition, hits give high values. An outline of the steps:
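Compounds were tested on a yeast strain with an engineered DNA damage repair alteration; the reported value is growth inhibition normalised to vehicle treatment.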

Experiment [2] in a line: NCI Yeast Anticancer Drug Screen. Data for the mec2-1 strain (AID 157). To be noted: S. cerevisiae mec2-1 strain, hits give high values. An outline of the steps:
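Each compound was tested on mec2-1 yeast, a strain altered in DNA damage repair or cell cycle control. Growth inhibition is reported relative to vehicle.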

Experiment [3] can be described thus: NCI Yeast Anticancer Drug Screen. Data for the sgs1 mgt1 strain (AID 161).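 Also: 0% = growth of cultures given vehicle only.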 The conditions noted are these: S. cerevisiae sgs1 mgt1 strain, hits give high values. An outline of the steps: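 Mutant yeast exposed to compound; growth scored against vehicle-only wells.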
Experiment [4] is described as follows: NCI Yeast Anticancer Drug Screen. Data for the cln2 rad14 strain (AID 165).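 Also: 0% = growth equal to vehicle treated cultures.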 To be noted: S. cerevisiae cln2 rad14 strain, hits give high values. The method in brief: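 Test compounds were added to cln2 rad14 yeast cultures; inhibition of growth was then determined by comparison with vehicle treatment.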
A short description of experiment [5]: NCI Yeast Anticancer Drug Screen. Data for the bub3 strain (AID 167). The conditions noted are these: S. cerevisiae bub3 mutant strain, hits give high values. An outline of the steps: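 Growth of a checkpoint-deficient yeast mutant is measured after compound exposure. Values represent inhibition relative to vehicle.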
Experiment [6] is described as follows: NCI Yeast Anticancer Drug Screen. Data for the mlh1 rad18 strain (AID 175). The conditions noted are these: S. cerevisiae mlh1 rad18 strain growth inhibition, hits give high values. The method in brief:
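Inhibition values reflect reduced growth of mutant yeast versus vehicle-treated controls following compound exposure; the mutations affect DNA damage repair.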

The mark [7] stands for this setting: at 5.0 µM (retest, dose inferred, filed as 0.5).
Setting [8] is: at 50.0 µM (retest, dose inferred, filed as 5.0).

About 79,000 compounds went through this panel and 15% of them were active in at least one assay; those are over-represented in the sample as a whole. A number with no mark means an inactive call. Active and inactive are the calls of the source. Rule as the data show it: active = growth inhibition above about 70%; inactive = the rest.

With `CCC(=O)O[C@H]1CC[C@H]2[C@@H]3CCC4=C/C(=N/OC(=O)c5cccc6c(=O)c7ccccc7[nH]c56)CC[C@]4(C)[C@H]3CC[C@]12C`, the growth inhibition was 29% in experiment [1] (setting [7]); 83% (active) in experiment [1] (setting [8]); 53.8% in experiment [1] (at 50.0 µM); 26% in experiment [2] (setting [7]); 31% in experiment [2] (setting [8]); 77.4% (active) in experiment [2] (at 50.0 µM). Also, the growth inhibition was -26% in experiment [3] (setting [7]); 52% in experiment [3] (setting [8]); 79.3% (active) in experiment [3] (at 50.0 µM); -14% in experiment [4] (setting [7]); 43% in experiment [4] (setting [8]); 47.1% in experiment [4] (at 50.0 µM). The growth inhibition is 10% in experiment [5] (setting [7]); 66% in experiment [5] (setting [8]); 74.4% (active) in experiment [5] (at 50.0 µM); 29% in experiment [6] (setting [7]); 40% in experiment [6] (setting [8]); 17.6% in experiment [6] (at 50.0 µM).
Consider `C=Cc1cc(OC)c2c(c1)c(=O)oc1c2cc(OC)c2c(O)ccc(C3OC(C)C(O)C(C)(O)C3O)c21` (centres undefined), for which the growth inhibition in experiment [1] (setting [7]) is 96% (active); in experiment [1] (setting [8]), 97% (active); in experiment [1] (at 50.0 µM), 90.8% (active); in experiment [2] (setting [7]), 97% (active); in experiment [2] (setting [8]), 97% (active); in experiment [2] (at 50.0 µM), 91.8% (active). In addition, the growth inhibition in experiment [3] (setting [7]) was 97% (active); in experiment [3] (setting [8]) it was 98% (active); in experiment [3] (at 50.0 µM), 90.3% (active); in experiment [4] (setting [7]) it was 97% (active); in experiment [4] (setting [8]), 97% (active); in experiment [4] (at 50.0 µM) it was 90.1% (active). Moreover, the growth inhibition in experiment [5] (setting [7]) was 97% (active); in experiment [5] (setting [8]), 98% (active); in experiment [5] (at 50.0 µM) it was 89.4% (active); in experiment [6] (setting [7]), 96% (active); in experiment [6] (setting [8]), 96% (active); in experiment [6] (at 50.0 µM) it was 89.9% (active).
`N#C[S-].[Nd+3].c1ccc(-c2ccccn2)nc1.c1ccc(-c2ccccn2)nc1.c1ccc(-c2ccccn2)nc1`: the growth inhibition is 62% in experiment [1] (setting [7]); 99% (active) in experiment [1] (setting [8]); 91.2% (active) in experiment [1] (at 50.0 µM); 40% in experiment [2] (setting [7]); 99% (active) in experiment [2] (setting [8]); 94.1% (active) in experiment [2] (at 50.0 µM). In addition, the growth inhibition was 44% in experiment [3] (setting [7]); 99% (active) in experiment [3] (setting [8]); 93.5% (active) in experiment [3] (at 50.0 µM); 33% in experiment [4] (setting [7]); 96% (active) in experiment [4] (setting [8]); 92.5% (active) in experiment [4] (at 50.0 µM). Further, the growth inhibition in experiment [5] (setting [7]) was 62%; in experiment [5] (setting [8]), 100% (active); in experiment [5] (at 50.0 µM), 93% (active); in experiment [6] (setting [7]) it was 51%; in experiment [6] (setting [8]), 99% (active); in experiment [6] (at 50.0 µM) it was 92% (active).
In the case of `Cc1ccc([C@H]2N[C@@H]2c2ccccn2)cc1`, the growth inhibition in experiment [1] (setting [7]) is -16%; in experiment [1] (setting [8]) it was -22%; in experiment [1] (at 50.0 µM), 6.35%; in experiment [2] (setting [7]), -18%; in experiment [2] (setting [8]) it was 1%; in experiment [2] (at 50.0 µM), 7%. Moreover, the growth inhibition is -5% in experiment [3] (setting [7]); -12% in experiment [3] (setting [8]); 3.45% in experiment [3] (at 50.0 µM); -15% in experiment [4] (setting [7]); -5% in experiment [4] (setting [8]); 30.1% in experiment [4] (at 50.0 µM). The growth inhibition in experiment [5] (setting [7]) is -4%; in experiment [5] (setting [8]), -2%; in experiment [5] (at 50.0 µM), -2.75%; in experiment [6] (setting [7]), -5%; in experiment [6] (setting [8]), -10%; in experiment [6] (at 50.0 µM), 19%.
Take `CCC[CH2][Sn]([N]=C=S)([N]=C=S)[N]=C=S.O=P(c1ccccc1)(c1ccccc1)c1ccccc1.O=P(c1ccccc1)(c1ccccc1)c1ccccc1`: the growth inhibition in experiment [1] (setting [7]) was -5%; in experiment [1] (setting [8]), 27%; in experiment [1] (at 50.0 µM), 50.3%; in experiment [2] (setting [7]), -4%; in experiment [2] (setting [8]) it was 15%; in experiment [2] (at 50.0 µM), 61.2%. The growth inhibition in experiment [3] (setting [7]) was -4%; in experiment [3] (setting [8]) it was 46%; in experiment [3] (at 50.0 µM) it was 83.2% (active); in experiment [4] (setting [7]), -2%; in experiment [4] (setting [8]), 10%; in experiment [4] (at 50.0 µM) it was 23.1%. The growth inhibition in experiment [5] (setting [7]) is -4%; in experiment [5] (setting [8]), 33%; in experiment [5] (at 50.0 µM), 46.2%; in experiment [6] (setting [7]), -4%; in experiment [6] (setting [8]), 44%; in experiment [6] (at 50.0 µM), 75.3% (active).
Regarding `COc1cc(C=Nc2cc[c]([Hg][O]C(C)=O)cc2)ccc1O`, the growth inhibition was 4% in experiment [1] (setting [7]); 23% in experiment [1] (setting [8]); 99.5% (active) in experiment [1] (at 50.0 µM); -1% in experiment [2] (setting [7]); 67% in experiment [2] (setting [8]); 99.5% (active) in experiment [2] (at 50.0 µM). The growth inhibition was 2% in experiment [3] (setting [7]); 67% in experiment [3] (setting [8]); 99.4% (active) in experiment [3] (at 50.0 µM); -4% in experiment [4] (setting [7]); 22% in experiment [4] (setting [8]); 99.3% (active) in experiment [4] (at 50.0 µM). The growth inhibition in experiment [5] (setting [7]) was 3%; in experiment [5] (setting [8]), 75% (active); in experiment [5] (at 50.0 µM) it was 99.3% (active); in experiment [6] (setting [7]), 0%; in experiment [6] (setting [8]), 56%; in experiment [6] (at 50.0 µM), 99.3% (active).
With `COc1ccc(CC2C(=O)NC(C)C(=O)N(C)C3C(=O)N(C)C(Cc4ccc(O)c(c4)Oc4ccc(cc4)C3O)C(=O)NC(C)C(=O)NC(C)C(=O)N2C)cc1` (centres undefined), the growth inhibition in experiment [1] (setting [7]) is -8%; in experiment [1] (setting [8]), 80% (active); in experiment [1] (at 50.0 µM), 75.9% (active); in experiment [2] (setting [7]) it was 29%; in experiment [2] (setting [8]), 69%; in experiment [2] (at 50.0 µM) it was 47.5%. Moreover, the growth inhibition in experiment [3] (setting [7]) was 12%; in experiment [3] (setting [8]), 63%; in experiment [3] (at 50.0 µM) it was 54.3%; in experiment [4] (setting [7]), 27%; in experiment [4] (setting [8]), 88% (active); in experiment [4] (at 50.0 µM) it was 84.5% (active). The growth inhibition is 19% in experiment [5] (setting [7]); 81% (active) in experiment [5] (setting [8]); 65.4% in experiment [5] (at 50.0 µM); 10% in experiment [6] (setting [7]); 87% (active) in experiment [6] (setting [8]); 63% in experiment [6] (at 50.0 µM).
Take `[C-]#[O+].[C-]#[O+].[C-]#[O+].[CH3][Sn]([c]1ccccc1)[c]1ccccc1.[Co].c1ccc([PH+](c2ccccc2)c2ccccc2)cc1`: the growth inhibition in experiment [1] (setting [7]) was 99% (active); in experiment [1] (setting [8]), 99% (active); in experiment [1] (at 50.0 µM), 99.5% (active); in experiment [2] (setting [7]), 99% (active); in experiment [2] (setting [8]), 100% (active); in experiment [2] (at 50.0 µM) it was 99.5% (active). In addition, the growth inhibition is 99% (active) in experiment [3] (setting [7]); 100% (active) in experiment [3] (setting [8]); 99.5% (active) in experiment [3] (at 50.0 µM); 99% (active) in experiment [4] (setting [7]); 99% (active) in experiment [4] (setting [8]); 99% (active) in experiment [4] (at 50.0 µM). Also, the growth inhibition in experiment [5] (setting [7]) is 99% (active); in experiment [5] (setting [8]) it was 99% (active); in experiment [5] (at 50.0 µM) it was 99.5% (active); in experiment [6] (setting [7]), 99% (active); in experiment [6] (setting [8]) it was 99% (active); in experiment [6] (at 50.0 µM), 99.3% (active).
